Laboratory results taken from PubChem BioAssay (NCATS).
Values without a mark were called inactive. Inconclusive results are not listed. Active and inactive are the calls of the source. Unless noted, calls follow the shape of the dose curve; as a rule, active = well fitted curve in either direction with a large enough effect (not every such curve was filed as active); inconclusive = small, poorly fitted or top-dose-only effect, or another doubt; inactive = flat fitted curve, though single readings scatter.

Tests used:
[1] = target: Lysosomal acid glucosylceramidase (Homo sapiens) (UniProt P04062); test: Glucocerebrosidase-p2 (AID 348; in the data active = potency below about 10 µM; also: potency is read from the fitted curve at half-maximal effect); conditions: purified GBA, blue fluorogenic substrate, 40 min
Sequence of Lysosomal acid glucosylceramidase (Homo sapiens) (P04062 whole entry, looked up): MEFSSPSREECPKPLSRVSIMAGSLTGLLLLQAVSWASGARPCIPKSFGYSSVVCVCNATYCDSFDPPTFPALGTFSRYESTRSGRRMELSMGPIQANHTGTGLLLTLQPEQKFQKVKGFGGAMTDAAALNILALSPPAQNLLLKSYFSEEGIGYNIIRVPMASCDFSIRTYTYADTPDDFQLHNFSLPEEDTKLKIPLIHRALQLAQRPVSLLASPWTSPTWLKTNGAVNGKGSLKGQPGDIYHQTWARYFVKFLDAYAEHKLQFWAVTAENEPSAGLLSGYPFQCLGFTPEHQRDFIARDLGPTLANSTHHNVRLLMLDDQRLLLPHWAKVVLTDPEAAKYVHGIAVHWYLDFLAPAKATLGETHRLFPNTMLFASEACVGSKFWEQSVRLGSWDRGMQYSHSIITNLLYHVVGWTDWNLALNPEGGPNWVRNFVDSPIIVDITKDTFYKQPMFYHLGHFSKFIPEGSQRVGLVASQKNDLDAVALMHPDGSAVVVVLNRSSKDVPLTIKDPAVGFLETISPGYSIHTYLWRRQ
Outline: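 Compounds titrated from 0.6 nM upwards against 0.2 nM enzyme in pH 5.9 citric acid/KH2PO4, taurocholate, tween-20; blue fluorogenic substrate 80 uM, 40 min room temperature, stopped and read Ex 365/Em 440 for AC50.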

[2] = AP1 Signaling Pathway (AID 357); conditions: ME-180 AP-1-bla reporter, EGF-induced, beta-lactamase ratio, 5 h; at 7.69 µM (top of the series) unless noted;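 also: ME-180 reporter cells stimulated with EGF at its EC50 level; % is scaled to controls: 0 for no effect and ±100 for the full control effect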
Outline: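 AP-1-bla ME-180 cells, Opti-MEM + 0.5% dialyzed FBS, plated overnight 37 °C. Cpd titration + EC50 EGF, 5 h 37 °C. CCF4 2.5 h RT; ex 405, em 460/530 ratio → %activity, AC50.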

[3] = target: Cytochrome P450 1A2 (Homo sapiens) (UniProt P05177); test: p450-cyp1a2 (AID 410; calls by dose curve; also: potency is read from the fitted curve at half-maximal effect;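 as to activity change, negative = inhibition: -100% = full effect of reference inhibitor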); conditions: recombinant CYP1A2, luciferin-ME demethylation, luminescence; series mostly up to 11.4 µM
Sequence of Cytochrome P450 1A2 (Homo sapiens) (P05177 whole entry, looked up): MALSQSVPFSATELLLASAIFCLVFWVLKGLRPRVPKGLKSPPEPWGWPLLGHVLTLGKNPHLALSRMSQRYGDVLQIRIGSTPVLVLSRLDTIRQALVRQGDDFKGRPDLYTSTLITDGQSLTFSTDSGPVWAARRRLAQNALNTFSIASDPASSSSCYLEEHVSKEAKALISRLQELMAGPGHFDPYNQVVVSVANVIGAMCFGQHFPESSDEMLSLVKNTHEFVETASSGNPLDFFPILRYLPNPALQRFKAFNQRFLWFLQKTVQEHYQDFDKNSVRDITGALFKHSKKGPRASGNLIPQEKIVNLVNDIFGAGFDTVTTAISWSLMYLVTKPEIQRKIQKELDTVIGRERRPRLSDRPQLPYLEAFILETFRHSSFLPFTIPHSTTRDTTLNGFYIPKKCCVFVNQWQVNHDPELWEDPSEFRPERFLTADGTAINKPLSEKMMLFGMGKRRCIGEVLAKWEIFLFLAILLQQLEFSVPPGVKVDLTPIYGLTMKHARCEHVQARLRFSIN
Outline: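 20nM CYP1A2 with 100uM Luciferin-ME (at Km) in 100mM KPO4; compound preincubated 10 min, NADPH regeneration added, 60 min at room temperature. Luciferin quantified by luminescence after detection reagent; normalized to 57 uM furafylline.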

[4] = Stat Signaling Pathway (AID 446); conditions: ME-180 SIE beta-lactamase reporter, IL-6 stimulated, 5 h; at 7.69 µM (top of the series) unless noted;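 also: ME-180 cervical cancer cells given 40 pM IL-6 alongside compound; SIE-controlled beta-lactamase reporter measured as 460/530 nm FRET emission ratio; % is scaled to controls: 0 for no effect and ±100 for the full control effect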
Outline: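 Screening format detects activators and inhibitors alike: ME-180 SIE-bla cells stimulated at 40 pM IL-6 for 5 hrs with compound, then dual-emission beta-lactamase read at 405 nm excitation.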

[5] = target: Glucocorticoid receptor (Homo sapiens) (UniProt P04150); test: GR-GFP Redistribution (AID 450;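 active = compounds whose dose series gives a full or clear partial fitted curve of increased nuclear translocation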; also: potency is read from the fitted curve at half-maximal effect); conditions: U2OS GR-GFP nuclear translocation, laser cytometry, 2 h
Sequence of Glucocorticoid receptor (Homo sapiens) (P04150 whole entry, looked up, the tested form may be a part): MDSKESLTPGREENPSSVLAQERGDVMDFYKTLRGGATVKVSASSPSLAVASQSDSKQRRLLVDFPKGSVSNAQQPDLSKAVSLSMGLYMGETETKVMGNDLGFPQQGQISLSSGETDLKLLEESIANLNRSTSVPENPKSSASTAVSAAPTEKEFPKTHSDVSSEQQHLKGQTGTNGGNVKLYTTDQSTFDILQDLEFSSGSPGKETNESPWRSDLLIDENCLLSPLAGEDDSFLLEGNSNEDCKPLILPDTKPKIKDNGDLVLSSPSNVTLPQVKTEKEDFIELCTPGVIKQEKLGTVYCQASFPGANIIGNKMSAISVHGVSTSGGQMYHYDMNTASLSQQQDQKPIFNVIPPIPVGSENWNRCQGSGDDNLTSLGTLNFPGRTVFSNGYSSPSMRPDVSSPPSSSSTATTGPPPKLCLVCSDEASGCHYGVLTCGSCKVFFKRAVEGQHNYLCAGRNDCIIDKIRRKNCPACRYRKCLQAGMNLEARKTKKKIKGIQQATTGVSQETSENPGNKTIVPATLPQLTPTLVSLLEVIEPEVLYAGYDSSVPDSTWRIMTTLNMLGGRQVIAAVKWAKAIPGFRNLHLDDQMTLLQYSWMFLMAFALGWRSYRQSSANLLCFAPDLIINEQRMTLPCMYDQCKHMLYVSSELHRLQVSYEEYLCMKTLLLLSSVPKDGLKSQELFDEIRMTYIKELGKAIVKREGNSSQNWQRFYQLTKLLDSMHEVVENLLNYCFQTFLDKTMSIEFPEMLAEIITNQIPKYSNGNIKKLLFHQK

[6] = target: Glucocorticoid receptor (Homo sapiens) (UniProt P04150); test: GR-EFC Redistribution (AID 451; calls by dose curve; also: potency is read from the fitted curve at half-maximal effect); conditions: CHO-K1 GR-EFC translocation, beta-gal luminescence, 2 h
Outline: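 CHO-K1 cells expressing nuclear EA and GR-ED fragments of b-gal; compounds titrated up to 46 uM final, 2 h at 37 C. GR nuclear translocation read as complemented b-gal luminescence after 1 h RT detection.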

[7] = target: 3',5'-cyclic-AMP phosphodiesterase 4B (Homo sapiens) (UniProt Q07343); test: qHTS Assay for Inhibitors of PDE-IV (AID 607; active = well fitted activation curve with a large enough effect in the main read-out, with a control signal flat, not every such curve was filed as active; also: % of control where 0% means no effect); conditions: HEK293 ACTOne CNG channel cells, membrane potential fluorescence; series mostly up to 22.9 µM
Sequence of 3',5'-cyclic-AMP phosphodiesterase 4B (Homo sapiens) (Q07343 whole entry, looked up): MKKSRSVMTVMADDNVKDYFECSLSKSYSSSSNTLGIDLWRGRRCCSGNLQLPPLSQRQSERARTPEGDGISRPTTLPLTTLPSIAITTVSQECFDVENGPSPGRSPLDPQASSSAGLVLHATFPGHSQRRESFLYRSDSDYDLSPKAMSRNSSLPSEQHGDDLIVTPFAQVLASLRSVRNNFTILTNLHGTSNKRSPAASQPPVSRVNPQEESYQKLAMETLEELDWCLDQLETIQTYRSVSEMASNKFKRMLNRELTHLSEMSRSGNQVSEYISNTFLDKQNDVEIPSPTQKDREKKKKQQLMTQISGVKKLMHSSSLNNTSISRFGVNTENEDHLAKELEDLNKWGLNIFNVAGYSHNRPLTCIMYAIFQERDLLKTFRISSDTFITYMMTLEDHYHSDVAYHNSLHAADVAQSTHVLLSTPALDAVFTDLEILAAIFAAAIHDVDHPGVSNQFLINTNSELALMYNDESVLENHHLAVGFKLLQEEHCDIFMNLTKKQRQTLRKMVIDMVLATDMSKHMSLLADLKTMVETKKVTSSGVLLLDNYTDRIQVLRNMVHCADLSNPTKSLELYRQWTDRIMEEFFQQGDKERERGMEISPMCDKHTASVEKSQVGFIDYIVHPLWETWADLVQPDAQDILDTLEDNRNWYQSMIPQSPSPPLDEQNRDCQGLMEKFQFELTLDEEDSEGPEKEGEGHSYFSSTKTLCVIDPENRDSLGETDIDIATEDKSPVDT
Outline: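 The readout is membrane depolarisation from a cAMP-sensing CNG channel, detected with a potential dye at ex 535/em 590. Cells were HEK293-derived (endogenous PDE-IV) at 1000 cells/well, titrated up to 22.9 uM final.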

[8] = qHTS Assay for Identification of Small Molecule Agonists for Hypoxia Response Element Signaling Pathway (AID 914; active = well fitted activation curve with a large enough effect in the signal ratio, with a control signal flat, not every such curve was filed as active; the % refers to the signal ratio; also: % of control where 0% means no effect); conditions: ME-180 (cervical carcinoma) HRE-bla reporter, beta-lactamase ratio, CoCl2, 17 h; activation: active compounds read high
Outline: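 A beta-lactamase reporter under hypoxia response element control in ME-180 cells served as the system. Compound titrations plus EC50 CoCl2 ran 17 h at 37 degrees Celsius; AC50 values were fitted from %Activity.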

[9] = target: Mitogen-activated protein kinase 10 (Mus musculus) (UniProt Q61831); test: JNK3 AlphaScreen Assay (AID 530); conditions: JNK3 lysate, c-Jun phosphorylation; series mostly up to 11.4 µM;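 also: kinase came from lysate of stimulated human HepG2 cells; signal reports phosphorylation of biotinylated GST-cJun 1-79 at Ser73 with 10 µM ATP; % is scaled to controls: 0 for no effect and ±100 for the full control effect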
Outline: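 Pre-activated (IL-1β/TNFα) JNK3 in HepG2 lysates phosphorylates biotin-GST-cJun(1-79), 10 uM ATP; anti-phospho-cJun(Ser73) AlphaScreen read at room temperature, pH 7.6 Tris buffer. Compounds pre-incubated 15 min as titrations.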

[10] = target: Cytochrome P450 2C19 (Homo sapiens) (UniProt P33261); test: qHTS Assay for Inhibitors and Substrates of Cytochrome P450 2C19 (AID 899; active = well fitted curve in the direction sought with a large enough effect; an effect the other way counts as inactive or inconclusive; also: nearly all actives have a fitted effect of over 60% in size; also: potency is read from the fitted curve at half-maximal effect; as to activity, negative = inhibition: % is scaled to controls: 0 for no effect and ±100 for the full control effect); conditions: recombinant CYP2C19, luciferin-H EGE luminescence; series mostly up to 11.4 µM
Sequence of Cytochrome P450 2C19 (Homo sapiens) (P33261 whole entry, looked up): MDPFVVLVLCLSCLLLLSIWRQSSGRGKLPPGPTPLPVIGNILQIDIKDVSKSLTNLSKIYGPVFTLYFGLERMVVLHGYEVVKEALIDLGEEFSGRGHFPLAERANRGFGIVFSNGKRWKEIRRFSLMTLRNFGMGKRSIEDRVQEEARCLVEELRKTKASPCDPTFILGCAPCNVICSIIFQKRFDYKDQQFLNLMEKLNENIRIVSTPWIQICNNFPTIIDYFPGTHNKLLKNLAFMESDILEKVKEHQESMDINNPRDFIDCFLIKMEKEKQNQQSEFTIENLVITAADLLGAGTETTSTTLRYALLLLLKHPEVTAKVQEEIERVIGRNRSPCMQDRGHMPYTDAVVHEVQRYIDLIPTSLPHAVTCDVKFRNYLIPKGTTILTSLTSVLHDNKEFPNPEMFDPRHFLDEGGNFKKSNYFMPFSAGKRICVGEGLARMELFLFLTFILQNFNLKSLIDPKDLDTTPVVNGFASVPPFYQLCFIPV
Outline: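 5 nM human CYP2C19 with 10uM Luciferin-H EGE (at KM) in 50mM KPO4, compound preincubated 10 min at 37C, then NADPH regeneration for 60 min at 37C. Luciferin read by luminescence after detection reagent; normalized to 57uM ketoconazole as full inhibition.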

[11] = target: Cytochrome P450 3A4 (Homo sapiens) (UniProt P08684); test: qHTS Assay for Inhibitors and Substrates of Cytochrome P450 3A4 (AID 884; active = well fitted curve in the direction sought with a large enough effect; an effect the other way counts as inactive or inconclusive; also: potency is read from the fitted curve at half-maximal effect; nearly all actives have a fitted effect of over 50% in size); conditions: recombinant CYP3A4, Luciferin-PPXE luminescence; series mostly up to 57.1 µM
Sequence of Cytochrome P450 3A4 (Homo sapiens) (P08684 whole entry, looked up): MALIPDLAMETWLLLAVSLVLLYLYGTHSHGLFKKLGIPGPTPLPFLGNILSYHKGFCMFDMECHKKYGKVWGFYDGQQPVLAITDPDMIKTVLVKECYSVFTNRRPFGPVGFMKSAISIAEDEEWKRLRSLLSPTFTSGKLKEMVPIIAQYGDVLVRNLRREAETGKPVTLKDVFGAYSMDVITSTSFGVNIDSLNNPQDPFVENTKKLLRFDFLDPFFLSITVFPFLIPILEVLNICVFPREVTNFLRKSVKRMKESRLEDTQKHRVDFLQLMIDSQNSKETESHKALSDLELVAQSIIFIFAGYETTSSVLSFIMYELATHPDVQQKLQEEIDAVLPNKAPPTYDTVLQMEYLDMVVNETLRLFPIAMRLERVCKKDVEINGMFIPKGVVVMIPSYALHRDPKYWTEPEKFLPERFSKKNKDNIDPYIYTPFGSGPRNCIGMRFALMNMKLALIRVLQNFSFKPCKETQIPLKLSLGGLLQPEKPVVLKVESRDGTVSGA
Outline: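 20 nM human CYP3A4 with 25 uM Luciferin-PPXE (at KM) in 200 mM KPO4, preincubated 10 min with compound; NADPH regeneration started a 60 min RT reaction. Luciferin detected by luminescence, normalized to 57 uM ketoconazole as full inhibition.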

[12] = target: Cytochrome P450 3A4 (Homo sapiens) (UniProt P08684); test: qHTS Assay for Activators of Cytochrome P450 3A4 (AID 885; active = well fitted curve in the direction sought with a large enough effect; an effect the other way counts as inactive or inconclusive; also: nearly all actives have a fitted effect of over 65% in size); conditions: recombinant CYP3A4, Luciferin-PPXE luminescence, 60 min; series mostly up to 11.4 µM
Outline: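 Steps: enzyme/substrate mix dispensed; compound added, 10 min RT; NADPH regeneration solution added, 60 min RT; luciferin detection buffer stops reaction; 20 min later luminescence measured.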

[13] = target: Cytochrome P450 2D6 (Homo sapiens) (UniProt P10635); test: qHTS Assay for Inhibitors and Substrates of Cytochrome P450 2D6 (AID 891; active = well fitted curve in the direction sought with a large enough effect; an effect the other way counts as inactive or inconclusive; also: nearly all actives have a fitted effect of over 60% in size; also: potency is read from the fitted curve at half-maximal effect); conditions: recombinant CYP2D6, luciferin-ME EGE luminescence; series mostly up to 11.4 µM
Sequence of Cytochrome P450 2D6 (Homo sapiens) (P10635 whole entry, looked up): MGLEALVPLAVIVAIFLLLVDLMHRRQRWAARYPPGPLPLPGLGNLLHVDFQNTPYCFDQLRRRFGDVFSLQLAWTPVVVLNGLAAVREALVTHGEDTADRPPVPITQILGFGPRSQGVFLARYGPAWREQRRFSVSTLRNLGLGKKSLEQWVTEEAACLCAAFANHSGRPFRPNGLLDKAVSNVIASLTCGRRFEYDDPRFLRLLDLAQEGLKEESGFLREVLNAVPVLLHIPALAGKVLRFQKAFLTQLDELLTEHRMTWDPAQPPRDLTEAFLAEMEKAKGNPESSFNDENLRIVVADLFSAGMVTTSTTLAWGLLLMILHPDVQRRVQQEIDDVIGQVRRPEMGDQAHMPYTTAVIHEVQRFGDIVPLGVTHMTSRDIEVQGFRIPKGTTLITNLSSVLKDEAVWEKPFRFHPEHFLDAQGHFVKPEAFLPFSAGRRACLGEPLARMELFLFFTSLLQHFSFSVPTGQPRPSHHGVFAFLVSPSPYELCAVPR
Outline: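 Human CYP2D6 (5 nM) with 30 uM Luciferin-ME EGE (at Km) in 100 mM KPO4, compound preincubated 10 min, then NADPH regeneration system for 60 min at room temperature. Luciferin read by luminescence; normalized to 1.43 uM quinidine.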

SMILES | Potency [1] | activity change, negative = inhibition [2] | activity change, negative = inhibition [3] | activity, negative = inhibition [4] | Potency [5] | Potency [6] | Potency [7] | activation [8] | Potency [3] | Potency [9] | Potency [10] | Potency [11] | Potency [12] | Potency [13]
O[C@H](C[C@@H]1CCCCN1)c1ccc2c(c1)oc1ccccc12 | > 11.4 µM | 6.24% | -10.4% [at 2.29 µM] | 4% | > 46 µM | > 9.22 µM | inactive | -0.884% | – | – | – | – | – | –
N#Cc1ccc(CN2CC3(CCN(C(=O)c4cc(C(F)(F)F)cc(C(F)(F)F)c4)CC3)C2)cc1 | > 11.4 µM | -21.3% | – | 7.48% | – | > 46 µM | inactive | – | inactive | inactive | – | – | – | –
O=C(O)c1ccccc1N[C@H](c1ccccc1)c1ccc2cccnc2c1O | > 11.4 µM | 0.796% | – | -21.5% | > 46 µM | > 9.22 µM | inactive | – | 1.58 µM (active) | inactive | 3.98 µM (active) | – | – | –
O=C(O)CCNc1ncnc2nc[nH]c12 | > 11.4 µM | 8.82% | – | -5.64% | > 46 µM | – | inactive | – | inactive | inactive | – | – | – | –
O=C(c1cc(Br)ccc1O)c1cc(Br)ccc1O | > 11.4 µM | -21.4% | – | -28% | > 46 µM | – | inactive | – | 1 µM (active) | inactive | 0.199 µM (active) | – | – | –
O=C(c1cc(C(F)(F)F)cc(C(F)(F)F)c1)N1CCC[C@@]2(CCN(Cc3ccccc3)C2)C1 | > 11.4 µM | 2.92% | – | 7.65% | – | > 46 µM | inactive | – | 25.1 µM (active) | inactive | – | 5.01 µM (active) | inactive | –
Cc1[nH]n(-c2ccc(S(=O)(=O)O)cc2)c(=O)c1N=Nc1ccccc1 | > 11.4 µM | -16.3% | – | -16.2% | > 46 µM | > 9.22 µM | inactive | 27.8% | inactive | inactive | inactive | – | – | –
Nc1cccc2nsnc12 | > 11.4 µM | 20.1% | -15.3% [at 2.29 µM] | 2.62% | > 46 µM | > 9.22 µM | inactive | – | – | – | inactive | – | – | inactive
CN(Cc1cccc2ccccc12)Cc1cccc2ccccc12 | > 11.4 µM | 6.28% | – | -2.17% | > 46 µM | > 9.22 µM | inactive | – | 3.16 µM (active) | inactive | 1.58 µM (active) | – | – | 0.398 µM (active)
Cn1c(=O)c2c(nc(NCCNc3nc4c(c(=O)n(C)c(=O)n4C)n3C)n2C)n(C)c1=O | > 11.4 µM | 4.17% | – | 14.6% | > 46 µM | > 9.22 µM | inactive | – | inactive | inactive | inactive | – | – | –
O=C(O)C[C@H](NC(=O)CP(=O)(O)O)C(=O)O.[NH-][C@@H]1CCCC[C@@H]1[NH-].[Pt] | > 11.4 µM | -4.37% | – | -12% | > 46 µM | > 9.22 µM | inactive | – | inactive | – | – | – | – | –
C[N+](C)(C)c1nc(N)nc2c1ncn2[C@H]1O[C@@H](CO)[C@@H](O)[C@H]1O | > 11.4 µM | 6.27% | -4.9% [at 2.29 µM] | -3.17% | > 46 µM | > 9.22 µM | inactive | – | – | inactive | inactive | – | – | –
O=C(O)/C(=C\c1ccncc1)c1cccc2ccccc12 | > 11.4 µM | -1.57% | – | 7.21% | > 46 µM | > 9.22 µM | inactive | – | 3.98 µM (active) | inactive | 2.51 µM (active) | – | – | –
NS(=O)(=O)c1ccc(N=Nc2nc3[nH]cnc(=S)c3[nH]2)cc1 | > 11.4 µM | 2.31% | – | 14.2% | > 46 µM | – | inactive | – | 6.31 µM (active) | inactive | – | – | – | –
Cc1ccc(S(=O)(=O)Nc2ccccc2C=O)cc1 | > 11.4 µM | -0.783% | – | 24% | > 46 µM | > 9.22 µM | inactive | – | inactive | inactive | 5.01 µM (active) | – | – | –
C[C@@]12CC[C@H]3[C@H](CC=C4C[C@@H](O)CC[C@@]43C)[C@@H]1CC[C@@H]2N(CCO)CCO | > 11.4 µM | -4.05% | – | 18.7% | > 46 µM | > 9.22 µM | inactive | 9.1% | inactive | inactive | – | – | – | –
